From PubChem BioAssay
An excerpt weighted towards active compounds, which were near 3.9% of everything screened.
TROY signal inh: inhibitors of TROY-driven NF-kB signaling, primary screen, Q293 LMP1-TROYcd cells, NF-kB luciferase, uHTS | actives 0.98% (n = 360,000) | Q293 LMP1-TROYcd NF-kB luciferase reporter, 4 h | inhibition, % at 10 µM;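 active = compounds whose plate-normalised and pattern-corrected inhibition of the luciferase reporter signal at the single screening dose is 50% or more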
TWEAK-Fn14 inh: inhibitors of TWEAK-Fn14 signaling, primary screen, luciferase reporter cells, uHTS. TWEAK-stimulated Fn14 reporter cells, luciferase luminescence, 8 h. inhibition, % at 10 µM. actives 2% (n = 360,000); in the data active = inhibition above about 50%
HIF-2a inh: HIF-2a reporter inhibitors, primary screen, luminescence, 786-0 RCC cells. 786-0 RCC cells HIF-2a reporter, luciferase luminescence, overnight. inhibition, % at 18.8 µM. AID 624352, 2012. actives 0.72% (n = 360,000);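 active = inhibition of the luminescence signal of 40% or more relative to plate controls, in a single-dose primary screen at 18.75 µM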
aSyn UTR inh: MLPCN primary screen, SNCA 5' untranslated region. alpha-synuclein 5'UTR reporter, inhibitor activity. inhibition, % (tested at 7.5 µM). actives 0.82% (n = 300,000); in the data active = inhibition above about 60%;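 note: H4 neuroglioblastoma cells stably carrying SNCA 5'UTR luciferase fusion; 0% = DMSO wells and 100% = positive control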
C8 TRAIL sens: viability loss with TRAIL in NB7+C8 cells, primary screen, TRAIL sensitizer project, cell-based, ATPlite luminescence; inhibition (viability loss, TRAIL sensitization), % at 10 µM; actives 1% (n = 360,000); AID 624354, 2012;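 active = compounds causing at least 50% loss of cell viability in the single-dose screen, relative to plate controls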
HSP90 inh: HSP90 inhibitors, primary screen, cell lysate, luminescence | Rabbit reticulocyte lysate, luciferase refolding luminescence, 3 h | actives 0.91% (n = 290,000) | Heat shock protein HSP 90 (rabbit reticulocyte lysate; luciferase refolding) | inhibition, % at 5.6 µM;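 active = inhibition above the screen-wide mean plus 3 SD, computed separately per campaign, cut at about 16% in these data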;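 note: 0% = DMSO wells and 100% = 60 µM geldanamycin wells; inhibitors lower the luminescence because luciferase stays unfolded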
The depositor's hits bear a star; ? = inconclusive; / = no result shown.

SMILES	TROY signal inh	TWEAK-Fn14 inh	HIF-2a inh	aSyn UTR inh	C8 TRAIL sens	HSP90 inh
CCCc1ccc(OCc2ccc(C(=O)NN)o2)c(OC)c1	-61	-37	-100	-84	6	2
CC(=O)c1c(C)[nH]c(C(=O)NCc2ccccc2Cl)c1C	-14	-8	-19	-1	1	1
NCCCn1c(C(=O)c2cc(Cl)c(N)c(Cl)c2)c2ccc([N+](=O)[O-])cc2[n+]1[O-]	-32	-37	17	100*	12	/
O=C(NNc1nc(-c2ccccc2)cs1)c1ccc(F)cc1	-18	-12	-5	76*	-6	2
CCSC1OC(C(COC(C)=O)OC(C)=O)C(OC(C)=O)C1NC(C)=S (stereo not drawn)	-16	-8	1	/	-21	/
O=C1C=CC2(O[C@H](c3ccccc3)[C@@H](c3ccccc3)O2)[C@H](Sc2ccccc2O)C1	80*	105*	89*	/	46	/
Cc1nc2ccc(C(=O)c3ccccc3)cc2[nH]1	-42	-3	-172	-95	7	2
CC(C)C[C@H]1CNC(=O)C(=O)N1C[C@@H]1CCCN1C[C@H](CC(C)C)N1C[C@H](Cc2ccc(O)cc2)N(CCc2ccccc2)C(=O)C1=O	16	14	12	/	-2	/
C=CCn1c(O)c(C2=c3ccccc3=NC2=O)c2ccccc21	33	30	45*	-29	12	3
COC(=O)C1CCN(C(=O)c2oc3c(Cl)cc(C)cc3c2C)CC1	-39	-14	-176	-74	-8	-2
O=C(NCc1cccnc1)c1cccc(S(=O)(=O)Nc2cccc(Cl)c2)c1	1	9	16	/	9	/
CC(C)(C)n1nnnc1C(c1ccccc1)N1CCN(c2ccc(C(F)(F)F)cn2)CC1 (stereo not drawn)	0	2	14	/	9	/
O=C(Nc1nc2c(Br)cc(Br)cc2c(=O)s1)c1ccco1	4	62*	3	-31	-4	-1
C=CCc1ccc(OCCn2nnc3ccccc32)c(OC)c1	-43	-6	-296	-248	6	1
CCC(=O)Nc1nc2ccc(S(C)(=O)=O)cc2s1	-26	7	-36	-3	5	-4
COc1cc(C(=O)NC(=S)N(CCc2ccccc2)CCc2ccccc2)cc(OC)c1OC	70*	38	29	69*	29	1
COc1cccc(C2C3=C(CCCC3=O)NC3=C2C(=O)c2ccccc23)c1 (stereo not drawn)	/	/	/	7	/	-2
Cc1ccc2c(C)nc(Nc3nc(CSc4nc5ccccc5[nH]4)cc(=O)[nH]3)nc2c1	68*	96*	-28	?	41	-4
Cc1ccc(C(=O)Nc2ccccc2[N+](=O)[O-])cc1S(=O)(=O)N1CCOCC1	-19	1	14	5	-10	1
Cc1cc(C(=O)CN2C(=O)C(=O)N(Cc3ccccc3)C2=O)c(C)n1-c1ccc2c(c1)OCCO2	22	51*	15	-74	0	-4
O=C(OCc1cccc(Cl)c1)c1cc([N+](=O)[O-])ccc1N1CCOCC1	67*	2	5	6	20	/
CC(C)CCCC(C)CCOC(=O)CN1CCCC1 (stereo not drawn)	-6	68*	20	-10	-9	-2
CCOc1ncccc1C(=O)OC(C)C(=O)Nc1ccc(N2CCOCC2)cc1 (stereo not drawn)	0	-6	-15	/	-7	/
COc1ccc(C(C(=O)NC2CCCCC2)N(Cc2cccs2)C(=O)Cc2c[nH]c3ccccc23)cc1 (stereo not drawn)	30	65*	6	19	10	2
CC(=O)N(CC(=O)N(CC(=O)O)c1ccc(Cl)cc1)c1ccc(Cl)cc1	-16	27	12	/	-3	/
COc1cc(OC)nc(C(NC(=O)C2CCN(Cc3c[nH]c4ccccc34)CC2)c2ccc(Cl)cc2)n1 (stereo not drawn)	18	-13	-1	/	33	/
O=C(Nc1ccc(-c2nc3cccnc3s2)cc1)c1ccco1	-20	58*	-112	-51	-7	2
CC(=O)Nc1cc(NC(C)=O)c(N=Nc2ccccc2)cc1C	-15	-25	-261	-89	-1	1
COc1ccc(C)cc1NS(=O)(=O)c1ccc(NC(=O)CN(c2cc([N+](=O)[O-])ccc2C)S(C)(=O)=O)cc1	17	23	18	114*	-9	0
OCC[C@@H]1C[C@H](O)[C@@H](O)[C@]2(OCc3cc(C(F)(F)F)ccc32)O1	-2	9	16	/	5	/
